{"source": "PubChem BioAssay", "note": "“And” between values parts separate entries of the source, which are not always exact repeats. Equal values may be shown once.", "data": [{"experiment": "viability loss with induced miR-34 in A549 – imaging, A549 dox-inducible miR-34, nuclei and caspase counts, primary screen (AID 1347080); also: test concentration not given here", "conditions": "A549 miR-34 inducible, Hoechst nuclei count, 48 h; measured here: relative caspase fold change +Dox/-Dox", "values": [{"compound": "CCC(=O)NCC[C@@H]1CCc2ccc3c(c21)CCO3", "fold change": 7.18}, {"compound": "C[C@@H]1[C@H](O)[C@@H](C)/C=C/C=C/C=C/C=C/C=C/C=C/C=C/[C@H](O[C@@H]2O[C@H](C)[C@@H](O)[C@H](N)[C@@H]2O)C[C@@H]2O[C@](O)(C[C@@H](O)C[C@@H](O)[C@H](O)CC[C@@H](O)C[C@@H](O)CC(=O)O[C@H]1C)C[C@H](O)[C@H]2C(=O)O", "fold change": 1.05}, {"compound": "O=C(O)C1=CCCNC1", "fold change": "0.827 and 0.802"}, {"compound": "CN[C@H](CC(C)C)C(=O)N[C@H]1C(=O)N[C@@H](CC(N)=O)C(=O)N[C@H]2C(=O)N[C@H]3C(=O)N[C@H](C(=O)N[C@H](C(=O)O)c4cc(O)cc(O)c4-c4cc3ccc4O)[C@H](O)c3ccc(c(Cl)c3)Oc3cc2cc(c3O[C@@H]2O[C@H](CO)[C@@H](O)[C@H](O)[C@H]2O[C@H]2C[C@](C)(N)[C@H](O)[C@H](C)O2)Oc2ccc(cc2Cl)[C@H]1O", "fold change": 1.32}, {"compound": "CC[C@@]1(O)C[C@H](O[C@H]2C[C@H](N(C)C)[C@H](O[C@H]3C[C@H](O)[C@H](O[C@H]4CCC(=O)[C@H](C)O4)[C@H](C)O3)[C@H](C)O2)c2c(cc3c(c2O)C(=O)c2c(O)cccc2C3=O)[C@H]1C(=O)OC", "fold change": 0.972}, {"compound": "C[C@H]1O[C@@H](O[C@H]2[C@@H](O)C[C@H](O[C@H]3[C@@H](O)C[C@H](O[C@H]4CC[C@@]5(C)[C@H](CC[C@@H]6[C@@H]5C[C@@H](O)[C@]5(C)[C@@H](C7=CC(=O)OC7)CC[C@]65O)C4)O[C@@H]3C)O[C@@H]2C)C[C@H](O)[C@@H]1O", "fold change": 2.27}, {"compound": "CCC[C@@H]1C[C@@H](C(=O)N[C@@H]([C@H]2O[C@H](SC)[C@H](O)[C@@H](O)[C@H]2O)[C@H](C)Cl)N(C)C1", "fold change": "1.22 and 1"}, {"compound": "C[C@H]1C[C@H]2[C@@H]3CCC4=CC(=O)C=C[C@]4(C)[C@@]3(F)[C@@H](O)C[C@]2(C)[C@@]1(O)C(=O)CO", "fold change": 1.45}, {"compound": "COc1cccc(OC)c1OCCNCC1COc2ccccc2O1", "note": "(configuration not stated)", "fold change": "1.13 and 0.877"}, {"compound": "O=C(O)c1cc(=O)c2ccc(Cl)cc2[nH]1", "fold change": 1.21}, {"compound": "C=C(C)[C@@H]1CC[C@]2(C(=O)O)CC[C@]3(C)[C@H](CC[C@@H]4[C@@]5(C)CC[C@H](O)C(C)(C)[C@@H]5CC[C@]43C)[C@@H]12", "fold change": "1.41 and 0.964"}, {"compound": "COc1cc2c(c(OC)c1OC)-c1ccc(OC)c(=O)cc1C(NC(C)=O)CC2", "note": "(configuration not stated)", "fold change": 1.26}, {"compound": "CC(C)C[C@H]1C(=O)N2CCC[C@H]2[C@]2(O)O[C@](NC(=O)[C@@H]3C=C4c5cccc6[nH]c(Br)c(c56)C[C@H]4N(C)C3)(C(C)C)C(=O)N12", "fold change": "1.68 and 0.668"}, {"compound": "O=C(/C=C/c1ccc(O)c(O)c1)O[C@H](Cc1ccc(O)c(O)c1)C(=O)O", "fold change": "1.31 and 0.699"}, {"compound": "O=C(O)C1=CCNCC1", "fold change": "1.35 and 1.1"}, {"compound": "CC(=O)[C@H]1CC[C@H]2[C@@H]3CCC4=CC(=O)CC[C@]4(C)[C@H]3CC[C@]12C", "fold change": "0.82 and 1.33 and 1.49"}, {"compound": "O=C(O)Cc1nn(Cc2ccc(Br)cc2F)c(=O)c2ccccc12", "fold change": 0.601}, {"compound": "CCC[C@@H]1C[C@@H](C(=O)N[C@@H]([C@H]2O[C@H](SC)[C@H](O)[C@@H](O)[C@H]2O)[C@@H](C)O)N(C)C1", "fold change": 1.35}, {"compound": "COc1ccc([C@@H]2CC(=O)c3c(O)cc(O[C@@H]4O[C@H](CO[C@@H]5O[C@@H](C)[C@H](O)[C@@H](O)[C@H]5O)[C@@H](O)[C@H](O)[C@H]4O)cc3O2)cc1O", "fold change": 2.5}, {"compound": "CCCn1c(=O)c2[nH]c(C3CCCC3)nc2n(CCC)c1=O", "fold change": "1.07 and 0.717"}, {"compound": "N=c1ccn2c(n1)O[C@H]1[C@H](O)[C@@H](CO)O[C@H]12", "fold change": 1}, {"compound": "COc1cc(NS(C)(=O)=O)ccc1Nc1c2ccccc2nc2ccccc12", "fold change": 1.94}, {"compound": "C=C1C(=O)O[C@H]2[C@H]1CC/C(C)=C/CC[C@@]1(C)O[C@@H]21", "fold change": 0.618}, {"compound": "O=C(O)c1cc(=O)c2ccccc2[nH]1", "fold change": "0.635 and 0.733"}, {"compound": "O=C(O)c1c2ccccc2cc2ccccc12", "fold change": 0.787}, {"compound": "C[C@H](CCC(=O)O)[C@H]1CC[C@H]2[C@@H]3[C@H](O)C[C@@H]4C[C@H](O)CC[C@]4(C)[C@H]3CC[C@]12C", "fold change": 1.03}]}, {"experiment": "viability loss with induced miR-34 in A549 – imaging, A549 dox-inducible miR-34, nuclei and caspase counts, primary screen (AID 1347080)", "conditions": "A549 miR-34 inducible, Hoechst nuclei count, 48 h; measured here: total cells with miR-34 induction; stronger effect = lower value", "values": [{"compound": "CCC(=O)NCC[C@@H]1CCc2ccc3c(c21)CCO3", "cell count": 11800}, {"compound": "C[C@@H]1[C@H](O)[C@@H](C)/C=C/C=C/C=C/C=C/C=C/C=C/C=C/[C@H](O[C@@H]2O[C@H](C)[C@@H](O)[C@H](N)[C@@H]2O)C[C@@H]2O[C@](O)(C[C@@H](O)C[C@@H](O)[C@H](O)CC[C@@H](O)C[C@@H](O)CC(=O)O[C@H]1C)C[C@H](O)[C@H]2C(=O)O", "cell count": 7670}, {"compound": "O=C(O)C1=CCCNC1", "cell count": "8890 and 8940"}, {"compound": "CN[C@H](CC(C)C)C(=O)N[C@H]1C(=O)N[C@@H](CC(N)=O)C(=O)N[C@H]2C(=O)N[C@H]3C(=O)N[C@H](C(=O)N[C@H](C(=O)O)c4cc(O)cc(O)c4-c4cc3ccc4O)[C@H](O)c3ccc(c(Cl)c3)Oc3cc2cc(c3O[C@@H]2O[C@H](CO)[C@@H](O)[C@H](O)[C@H]2O[C@H]2C[C@](C)(N)[C@H](O)[C@H](C)O2)Oc2ccc(cc2Cl)[C@H]1O", "cell count": 9810}, {"compound": "CC[C@@]1(O)C[C@H](O[C@H]2C[C@H](N(C)C)[C@H](O[C@H]3C[C@H](O)[C@H](O[C@H]4CCC(=O)[C@H](C)O4)[C@H](C)O3)[C@H](C)O2)c2c(cc3c(c2O)C(=O)c2c(O)cccc2C3=O)[C@H]1C(=O)OC", "cell count": 1190}, {"compound": "C[C@H]1O[C@@H](O[C@H]2[C@@H](O)C[C@H](O[C@H]3[C@@H](O)C[C@H](O[C@H]4CC[C@@]5(C)[C@H](CC[C@@H]6[C@@H]5C[C@@H](O)[C@]5(C)[C@@H](C7=CC(=O)OC7)CC[C@]65O)C4)O[C@@H]3C)O[C@@H]2C)C[C@H](O)[C@@H]1O", "cell count": 512}, {"compound": "CCC[C@@H]1C[C@@H](C(=O)N[C@@H]([C@H]2O[C@H](SC)[C@H](O)[C@@H](O)[C@H]2O)[C@H](C)Cl)N(C)C1", "cell count": "9830 and 9930"}, {"compound": "C[C@H]1C[C@H]2[C@@H]3CCC4=CC(=O)C=C[C@]4(C)[C@@]3(F)[C@@H](O)C[C@]2(C)[C@@]1(O)C(=O)CO", "cell count": 6320}, {"compound": "COc1cccc(OC)c1OCCNCC1COc2ccccc2O1", "note": "(configuration not stated)", "cell count": "8030 and 7680"}, {"compound": "O=C(O)c1cc(=O)c2ccc(Cl)cc2[nH]1", "cell count": 8410}, {"compound": "C=C(C)[C@@H]1CC[C@]2(C(=O)O)CC[C@]3(C)[C@H](CC[C@@H]4[C@@]5(C)CC[C@H](O)C(C)(C)[C@@H]5CC[C@]43C)[C@@H]12", "cell count": "5780 and 2010"}, {"compound": "COc1cc2c(c(OC)c1OC)-c1ccc(OC)c(=O)cc1C(NC(C)=O)CC2", "note": "(configuration not stated)", "cell count": 1510}, {"compound": "CC(C)C[C@H]1C(=O)N2CCC[C@H]2[C@]2(O)O[C@](NC(=O)[C@@H]3C=C4c5cccc6[nH]c(Br)c(c56)C[C@H]4N(C)C3)(C(C)C)C(=O)N12", "cell count": "5460 and 4760"}, {"compound": "O=C(/C=C/c1ccc(O)c(O)c1)O[C@H](Cc1ccc(O)c(O)c1)C(=O)O", "cell count": "5220 and 9720"}, {"compound": "O=C(O)C1=CCNCC1", "cell count": "9950 and 8720"}, {"compound": "CC(=O)[C@H]1CC[C@H]2[C@@H]3CCC4=CC(=O)CC[C@]4(C)[C@H]3CC[C@]12C", "cell count": "8120 and 7150 and 6560"}, {"compound": "O=C(O)Cc1nn(Cc2ccc(Br)cc2F)c(=O)c2ccccc12", "cell count": 8710}, {"compound": "CCC[C@@H]1C[C@@H](C(=O)N[C@@H]([C@H]2O[C@H](SC)[C@H](O)[C@@H](O)[C@H]2O)[C@@H](C)O)N(C)C1", "cell count": 8810}, {"compound": "COc1ccc([C@@H]2CC(=O)c3c(O)cc(O[C@@H]4O[C@H](CO[C@@H]5O[C@@H](C)[C@H](O)[C@@H](O)[C@H]5O)[C@@H](O)[C@H](O)[C@H]4O)cc3O2)cc1O", "cell count": 8600}, {"compound": "CCCn1c(=O)c2[nH]c(C3CCCC3)nc2n(CCC)c1=O", "cell count": "7850 and 7600"}, {"compound": "N=c1ccn2c(n1)O[C@H]1[C@H](O)[C@@H](CO)O[C@H]12", "cell count": 3040}, {"compound": "COc1cc(NS(C)(=O)=O)ccc1Nc1c2ccccc2nc2ccccc12", "cell count": 867}, {"compound": "C=C1C(=O)O[C@H]2[C@H]1CC/C(C)=C/CC[C@@]1(C)O[C@@H]21", "cell count": 8550}, {"compound": "O=C(O)c1cc(=O)c2ccccc2[nH]1", "cell count": "10600 and 8100"}, {"compound": "O=C(O)c1c2ccccc2cc2ccccc12", "cell count": 9100}, {"compound": "C[C@H](CCC(=O)O)[C@H]1CC[C@H]2[C@@H]3[C@H](O)C[C@@H]4C[C@H](O)CC[C@]4(C)[C@H]3CC[C@]12C", "cell count": 9290}]}]}
